# Test results as given in the supplement of paper PMC8728848.
# Many of the other results were omitted from the sample, so the strongest signals are more common in it than they were.
# B1: Banana lectin (Musa acuminata) (protein)
# chain: MNGAIKVGAHGGNGGSAFDMGPAYRIISVKIFSGDVVDGVDVTFTYYGKTETRHYGGSGGTPHEIVLQEGEYLVGMAGEVANYHGAVVLGKLGFSTNKKAYGPFGNTGGTPFSLPIAAGKISGFFGRGGKFLDAIGVYLEPLEHHHHHH
# Key:
# Experiment in all cases: glycan array binding signal (z-score within array); higher = stronger binding
# Conditions in all cases: glycan notation: IUPAC condensed, linker removed; mutation: W10H
# [1] = biological target: Fuc(a1-2)Gal(b1-3)GalNAc(b1-3)Gal(a1-4)Gal(b1-4)Glc
# Method in brief: (§1)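 The Consortium for Functional Glycomics database supplied 3228 glycan arrays, of which those lacking an available protein sequence were dropped. The binding signal, a within-array Z-score, was averaged across arrays of the same protein sequence and across linkers. Negative scores can be read as non-binding.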
# [2] = biological target: Fuc(a1-2)Gal(b1-3)[Fuc(a1-4)]GlcNAc
# Method in brief: as §1
# [3] = biological target: Fuc(a1-2)Gal(b1-4)[Fuc(a1-3)]GlcNAc(b1-3)Gal(b1-4)[Fuc(a1-3)]GlcNAc(b1-3)Gal(b1-4)[Fuc(a1-3)]GlcNAc
# Method in brief: as §1
# [4] = biological target: Fuc(a1-2)Gal(b1-4)[Fuc(a1-3)]GlcNAc(b1-3)[Neu5Ac(a2-6)Gal(b1-4)GlcNAc(b1-6)]Gal(b1-4)Glc
# Method in brief: as §1
# [5] = biological target: Fuc(a1-2)[Gal(a1-3)]Gal(b1-3)GlcNAc(b1-3)GalNAc
# Method in brief: as §1
# [6] = biological target: Fuc(a1-2)[Gal(a1-3)]Gal(b1-3)GlcNAc(b1-6)GalNAc
# Method in brief: as §1
# [7] = biological target: Fuc(a1-2)[Gal(a1-3)]Gal(b1-4)GlcNAc(b1-2)Man
# Method in brief: as §1
# [8] = biological target: Fuc(a1-2)[Gal(a1-3)]Gal(b1-4)GlcNAc(b1-3)[Fuc(a1-2)[Gal(a1-3)]Gal(b1-4)GlcNAc(b1-6)]GalNAc
# Method in brief: as §1
# [9] = biological target: Fuc(a1-2)[GalNAc(a1-3)]Gal(b1-3)GalNAc(b1-3)Gal(a1-4)Gal(b1-4)Glc
# Method in brief: as §1
# [10] = biological target: Fuc(a1-3)[Gal(b1-4)]GlcNAc(b1-2)Man(a1-3)[Fuc(a1-3)[Gal(b1-4)]GlcNAc(b1-2)Man(a1-6)]Man(b1-4)GlcNAc(b1-4)[Fuc(a1-6)]GlcNAc
# Method in brief: as §1
# [11] = biological target: Fuc(a1-3)[Gal(b1-4)]GlcNAc(b1-3)Gal(b1-4)[Fuc(a1-3)]GlcNAc
# Method in brief: as §1
# [12] = biological target: Fuc(a1-3)[Gal(b1-4)]GlcNAc(b1-3)GalNAc
# Method in brief: as §1
# [13] = biological target: Fuc(a1-3)[GalNAc(b1-4)]GlcNAc6S
# Method in brief: as §1
# Gal(a1-2)Gal = biological target: Gal(a1-2)Gal
# Method in brief: as §1
# Gal(a1-3)Gal(b1-3)GlcNAc = biological target: Gal(a1-3)Gal(b1-3)GlcNAc
# Method in brief: as §1
# Gal(a1-4)Gal(b1-4)Glc = biological target: Gal(a1-4)Gal(b1-4)Glc
# Method in brief: as §1
# [14] = biological target: Gal(a1-4)Gal(b1-4)GlcNAc(b1-3)Gal(b1-4)Glc
# Method in brief: as §1
# Gal(b1-2)Gal = biological target: Gal(b1-2)Gal
# Method in brief: as §1
# Gal(b1-3)Gal = biological target: Gal(b1-3)Gal
# Method in brief: as §1
# Gal(b1-3)GlcNAc(b1-2)Man = biological target: Gal(b1-3)GlcNAc(b1-2)Man
# Method in brief: as §1
# [15] = biological target: Gal(b1-3)GlcNAc(b1-3)Gal(b1-4)[Fuc(a1-3)]GlcNAc
# Method in brief: as §1
# [16] = biological target: Gal(b1-3)[GlcNAc(b1-6)]GalNAc
# Method in brief: as §1
# [17] = biological target: Gal(b1-4)GlcNAc(b1-2)Man(a1-3)[Gal(b1-4)GlcNAc(b1-2)Man(a1-6)]Man(b1-4)GlcNAc(b1-4)GlcNAc
# Method in brief: as §1
# [18] = biological target: Gal(b1-4)GlcNAc(b1-2)[Gal(b1-4)GlcNAc(b1-4)]Man(a1-3)[GlcNAc(b1-4)][Gal(b1-4)GlcNAc(b1-2)[Gal(b1-4)GlcNAc(b1-6)]Man(a1-6)]Man(b1-4)GlcNAc(b1-4)GlcNAc
# Method in brief: as §1
# [19] = biological target: Gal(b1-4)GlcNAc(b1-2)[Gal(b1-4)GlcNAc(b1-6)]Man(a1-6)[Gal(b1-4)GlcNAc(b1-2)Man(a1-3)]Man(b1-4)GlcNAc(b1-4)[Fuc(a1-6)]GlcNAc
# Method in brief: as §1
# [20] = biological target: Gal(b1-4)GlcNAc(b1-2)[Gal(b1-4)GlcNAc(b1-6)]Man(a1-6)[GlcNAc(b1-4)][Gal(b1-4)GlcNAc(b1-2)Man(a1-3)]Man(b1-4)GlcNAc(b1-4)GlcNAc
# Method in brief: as §1
# [21] = biological target: Gal(b1-4)GlcNAc(b1-3)Gal(b1-4)GlcNAc(b1-2)[Gal(b1-4)GlcNAc(b1-3)Gal(b1-4)GlcNAc(b1-6)]Man(a1-6)[Gal(b1-4)GlcNAc(b1-3)Gal(b1-4)GlcNAc(b1-2)Man(a1-3)]Man(b1-4)GlcNAc(b1-4)GlcNAc
# Method in brief: as §1
# [22] = biological target: Gal(b1-4)GlcNAc(b1-3)Gal(b1-4)GlcNAc(b1-6)[Gal(b1-3)]GalNAc
# Method in brief: as §1
# [23] = biological target: Gal(b1-4)GlcNAc(b1-3)[Fuc(a1-3)GlcNAc(b1-6)]Gal(b1-4)Glc
# Method in brief: as §1
# [24] = biological target: Gal(b1-4)GlcNAc(b1-6)GalNAc
# Method in brief: as §1
binder,measurement,setting,value
B1,glycan array binding signal (z-score),[1],-0.164
same,glycan array binding signal (z-score),[2],-0.188
same,glycan array binding signal (z-score),[3],-0.169
same,glycan array binding signal (z-score),[4],-0.189
same,glycan array binding signal (z-score),[5],-0.17
same,glycan array binding signal (z-score),[6],-0.147
same,glycan array binding signal (z-score),[7],-0.169
same,glycan array binding signal (z-score),[8],-0.183
same,glycan array binding signal (z-score),[9],-0.156
same,glycan array binding signal (z-score),[10],-0.148
same,glycan array binding signal (z-score),[11],-0.146
same,glycan array binding signal (z-score),[12],-0.16
same,glycan array binding signal (z-score),[13],-0.194
same,glycan array binding signal (z-score),Gal(a1-2)Gal,-0.177
same,glycan array binding signal (z-score),Gal(a1-3)Gal(b1-3)GlcNAc,-0.171
same,glycan array binding signal (z-score),Gal(a1-4)Gal(b1-4)Glc,-0.169
same,glycan array binding signal (z-score),[14],-0.141
same,glycan array binding signal (z-score),Gal(b1-2)Gal,-0.172
same,glycan array binding signal (z-score),Gal(b1-3)Gal,-0.168
same,glycan array binding signal (z-score),Gal(b1-3)GlcNAc(b1-2)Man,-0.145
same,glycan array binding signal (z-score),[15],-0.174
same,glycan array binding signal (z-score),[16],-0.157
same,glycan array binding signal (z-score),[17],-0.187
same,glycan array binding signal (z-score),[18],-0.175
same,glycan array binding signal (z-score),[19],-0.143
same,glycan array binding signal (z-score),[20],-0.204
same,glycan array binding signal (z-score),[21],-0.113
same,glycan array binding signal (z-score),[22],-0.088
same,glycan array binding signal (z-score),[23],-0.141
same,glycan array binding signal (z-score),[24],-0.163
